Our source for the growth values is PubChem BioAssay (NCI).

The panel holds about 83,000 compounds, 20% with a hit somewhere; the sample as a whole holds those more often.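 Results are percent growth after 48 hours of single-concentration exposure. 100 means growth as in untreated cells, lower positive values show inhibition; negative values down to -100 show cell death.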 A number with no mark means an inactive call. Activity calls are given as the source filed them. Rule for the calls: active = growth percent below 10; inactive = the rest.

Some test systems named below: NCI-H23 lung; NCI-H226 lung; NCI-H322M lung; HOP-62 NSCLC; NCI-H460 lung; HOP-92 NSCLC; NCI-H522 lung; A549/ATCC NSCLC; 786-0 renal; COLO 205 colon; DU-145 prostate; K-562 leukemia; MALME-3M melanoma; MDA-MB-231 breast; RXF 393 renal; SF-268 CNS; SF-295 CNS; SF-539 CNS; UACC-257 melanoma; M14 melanoma.
Test in all cases: NCI-60 one-dose screen, 48 h (100 = growth as untreated, 0 = no growth, -100 = all killed)
Holding throughout (conditions): 10 µM unless noted

Regarding `C#Cc1cccc(Nc2nc3ccc([N+](=O)[O-])cc3nc2Nc2cccc(C#C)c2)c1`, the growth was -54.6% (active) in the assay on NCI-H23 lung; -42.3% (active) in the assay with NCI-H226 lung; 1.22% (active) with NCI-H322M lung; -94.7% (active) with HOP-62 NSCLC; -57.6% (active) with NCI-H460 lung; -24.9% (active) in the assay on HOP-92 NSCLC. In addition, the growth in the assay with NCI-H522 lung was -64% (active); in the assay with A549/ATCC NSCLC, -45.7% (active); with 786-0 renal it was -56.7% (active); in the assay on COLO 205 colon, -87.3% (active); with DU-145 prostate, -52.4% (active); in the assay with K-562 leukemia, -57.5% (active). Also, the growth in the assay with MALME-3M melanoma was -29.5% (active); in the assay on MDA-MB-231 breast, -57% (active); in the assay on RXF 393 renal, -56.4% (active); in the assay on SF-268 CNS it was -51.4% (active); in the assay on SF-295 CNS it was -69.4% (active); in the assay on SF-539 CNS it was -77.4% (active). In addition, the growth was -70.1% (active) in the assay on UACC-257 melanoma and -82% (active) in the assay with M14 melanoma.

Regarding `Cc1cc2nc(-c3c(-c4ccc(F)cc4)nc4sccn34)[nH]c2cc1C`, the growth with NCI-H23 lung is 94%; in the assay with NCI-H226 lung, 97.5%; with NCI-H322M lung, 99.7%; in the assay with HOP-62 NSCLC, 108%; with NCI-H460 lung, 106%; with HOP-92 NSCLC, 86.1%. For the same compound, the growth with NCI-H522 lung was 85%; in the assay with A549/ATCC NSCLC it was 95.6%; in the assay on 786-0 renal, 86.3%; with COLO 205 colon, 105%; with DU-145 prostate, 94.3%; in the assay on K-562 leukemia, 94.1%. The growth in the assay with MALME-3M melanoma was 106%; with MDA-MB-231 breast, 102%; in the assay with RXF 393 renal it was 93.2%; in the assay with SF-268 CNS it was 90.8%; in the assay on SF-295 CNS, 92.5%; with SF-539 CNS, 98.2%. Moreover, the growth was 109% with UACC-257 melanoma and 99.5% in the assay with M14 melanoma.

Turning to `COc1ccc(C(c2cc(OC)c(OC)c(OC)c2)N2CCCC2)cc1` (stereo not given), the growth in the assay on NCI-H23 lung is 85.3%; in the assay with NCI-H226 lung, 87.6%; in the assay on NCI-H322M lung, 87.5%; with HOP-62 NSCLC it was 79.5%; with NCI-H460 lung, 84.3%; in the assay with HOP-92 NSCLC it was 85.5%. Further, the growth was 58.5% with NCI-H522 lung; 77.7% in the assay with A549/ATCC NSCLC; 93.4% with 786-0 renal; 71.2% in the assay with COLO 205 colon; 103% in the assay with DU-145 prostate; 25.3% with K-562 leukemia. The growth was 85.3% in the assay on MALME-3M melanoma; 80.8% with MDA-MB-231 breast; 103% in the assay with RXF 393 renal; 84.3% in the assay on SF-268 CNS; 69.7% in the assay with SF-295 CNS; 95.7% with SF-539 CNS. Also, the growth in the assay on UACC-257 melanoma is 74.6%; with M14 melanoma, 60.1%.

Regarding `CCCC(O)Cn1ncc(C(=O)OCC)c1NC(=O)NCc1cccc(F)c1` (stereo not given), the growth was 91.2% with NCI-H23 lung; 112% with NCI-H226 lung; 93% in the assay on NCI-H322M lung; 100% in the assay with HOP-62 NSCLC; 107% with NCI-H460 lung; 71.3% in the assay on HOP-92 NSCLC. The growth was 58.6% in the assay on NCI-H522 lung; 88.4% with A549/ATCC NSCLC; 73.4% in the assay on 786-0 renal; 111% with COLO 205 colon; 99.4% with DU-145 prostate; 68.6% in the assay on K-562 leukemia. Further, the growth with MALME-3M melanoma is 97.6%; in the assay with MDA-MB-231 breast, 103%; with RXF 393 renal, 120%; in the assay on SF-268 CNS it was 98.4%; in the assay with SF-295 CNS it was 93.3%; in the assay on SF-539 CNS it was 94.8%. In addition, the growth in the assay on UACC-257 melanoma was 85.2%; with M14 melanoma it was 80.5%.

For `CCC(CC)(N(CC(=O)O)CC(=O)O)C(CC)(CC)N(CC(=O)O)CC(=O)O`, the growth in the assay on NCI-H23 lung is 106%; with NCI-H226 lung, 106%; with NCI-H322M lung, 122%; with HOP-62 NSCLC, 103%; in the assay with NCI-H460 lung, 108%; in the assay with HOP-92 NSCLC it was 95.6%. Further, the growth in the assay on NCI-H522 lung is 100%; in the assay on A549/ATCC NSCLC it was 91.3%; in the assay on 786-0 renal, 109%; with COLO 205 colon, 113%; in the assay on DU-145 prostate, 119%; in the assay with K-562 leukemia, 101%. In addition, the growth is 133% in the assay with MALME-3M melanoma; 110% in the assay on MDA-MB-231 breast; 120% in the assay on RXF 393 renal; 114% in the assay on SF-268 CNS; 108% with SF-295 CNS; 109% with SF-539 CNS. The growth is 100% in the assay on UACC-257 melanoma and 106% in the assay on M14 melanoma.

For the compound `Nc1nc(C(=O)N/N=C/c2ccc(N3CCOCC3)cc2)nn1-c1ccc(S(N)(=O)=O)cc1`, the growth was 100% with NCI-H23 lung; 96.7% in the assay with NCI-H226 lung; 106% in the assay on NCI-H322M lung; 103% with HOP-62 NSCLC; 110% with NCI-H460 lung; 97.7% in the assay on HOP-92 NSCLC. Besides, the growth is 101% with NCI-H522 lung; 100% in the assay on A549/ATCC NSCLC; 95.7% with 786-0 renal; 120% with COLO 205 colon; 105% with DU-145 prostate; 94% with K-562 leukemia. The growth was 107% in the assay on MALME-3M melanoma; 115% in the assay with MDA-MB-231 breast; 108% in the assay on RXF 393 renal; 99% in the assay with SF-268 CNS; 104% in the assay on SF-295 CNS; 105% in the assay on SF-539 CNS. Moreover, the growth was 107% with UACC-257 melanoma and 103% in the assay with M14 melanoma.

Turning to `CCn1cc(C(=O)N/N=C/c2ccc(Br)cc2)c(=O)c2cc(F)c(N3CCNC(C)C3)c(F)c21` (stereo not given), the growth with NCI-H23 lung was 91%; in the assay on NCI-H226 lung, 97.3%; in the assay with NCI-H322M lung, 85.8%; in the assay with HOP-62 NSCLC, 88.8%; in the assay on NCI-H460 lung it was -50.8% (active); with HOP-92 NSCLC it was 61.2%. In addition, the growth in the assay on NCI-H522 lung was 78.5%; in the assay on A549/ATCC NSCLC it was 45.3%; in the assay on 786-0 renal, 63.9%; in the assay on COLO 205 colon, 32.1%; with DU-145 prostate, 31.4%; in the assay on K-562 leukemia it was -12.6% (active). Besides, the growth is 58.7% in the assay with MALME-3M melanoma; 54.8% with MDA-MB-231 breast; 61.3% with RXF 393 renal; 62.6% in the assay on SF-268 CNS; 74.5% in the assay on SF-295 CNS; 71.4% in the assay on SF-539 CNS. The growth in the assay with UACC-257 melanoma was 104%; in the assay on M14 melanoma it was 42.7%.

`COc1ccc(C2CC(c3ccc4c(c3)OCO4)=Nc3c(N)ncnc3N2)cc1` (stereo not given): the growth was 107% in the assay with NCI-H23 lung; 100% in the assay with NCI-H226 lung; 95.4% in the assay with NCI-H322M lung; 88.6% in the assay on HOP-62 NSCLC; 111% with NCI-H460 lung; 62.4% with HOP-92 NSCLC. Further, the growth in the assay with NCI-H522 lung was 108%; with A549/ATCC NSCLC, 104%; in the assay on 786-0 renal, 102%; with COLO 205 colon, 100%; in the assay with DU-145 prostate, 141%; in the assay on K-562 leukemia it was 99.6%. In addition, the growth was 106% with MALME-3M melanoma; 90.1% with MDA-MB-231 breast; 84.3% in the assay on RXF 393 renal; 93.3% with SF-268 CNS; 168% in the assay with SF-295 CNS; 110% in the assay with SF-539 CNS. For the same compound, the figures for the growth in the assay on UACC-257 melanoma and in the assay on M14 melanoma were 107% and 105%, respectively.
